The results in this text go back to paper PMC4336329 (PLoS ONE, 2015).

About 14,000 (4.5%) of roughly 310,000 compounds showed an effect of 50% or more. Effects have a minus sign here. This excerpt belongs to a sample that is enriched for strong results.
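Also: peak tail current of the secondary pulse compared with the same well before compound.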

The target of the assay is human ether-à-go-go-related gene (hERG) potassium channel (human, UniProt Q12809). As to the kind of experiment: primary screen, population patch clamp on CHO cells stably expressing hERG; higher = less effect of the substance.
human ether-à-go-go-related gene (hERG) potassium channel, sequence (Q12809 whole entry, looked up): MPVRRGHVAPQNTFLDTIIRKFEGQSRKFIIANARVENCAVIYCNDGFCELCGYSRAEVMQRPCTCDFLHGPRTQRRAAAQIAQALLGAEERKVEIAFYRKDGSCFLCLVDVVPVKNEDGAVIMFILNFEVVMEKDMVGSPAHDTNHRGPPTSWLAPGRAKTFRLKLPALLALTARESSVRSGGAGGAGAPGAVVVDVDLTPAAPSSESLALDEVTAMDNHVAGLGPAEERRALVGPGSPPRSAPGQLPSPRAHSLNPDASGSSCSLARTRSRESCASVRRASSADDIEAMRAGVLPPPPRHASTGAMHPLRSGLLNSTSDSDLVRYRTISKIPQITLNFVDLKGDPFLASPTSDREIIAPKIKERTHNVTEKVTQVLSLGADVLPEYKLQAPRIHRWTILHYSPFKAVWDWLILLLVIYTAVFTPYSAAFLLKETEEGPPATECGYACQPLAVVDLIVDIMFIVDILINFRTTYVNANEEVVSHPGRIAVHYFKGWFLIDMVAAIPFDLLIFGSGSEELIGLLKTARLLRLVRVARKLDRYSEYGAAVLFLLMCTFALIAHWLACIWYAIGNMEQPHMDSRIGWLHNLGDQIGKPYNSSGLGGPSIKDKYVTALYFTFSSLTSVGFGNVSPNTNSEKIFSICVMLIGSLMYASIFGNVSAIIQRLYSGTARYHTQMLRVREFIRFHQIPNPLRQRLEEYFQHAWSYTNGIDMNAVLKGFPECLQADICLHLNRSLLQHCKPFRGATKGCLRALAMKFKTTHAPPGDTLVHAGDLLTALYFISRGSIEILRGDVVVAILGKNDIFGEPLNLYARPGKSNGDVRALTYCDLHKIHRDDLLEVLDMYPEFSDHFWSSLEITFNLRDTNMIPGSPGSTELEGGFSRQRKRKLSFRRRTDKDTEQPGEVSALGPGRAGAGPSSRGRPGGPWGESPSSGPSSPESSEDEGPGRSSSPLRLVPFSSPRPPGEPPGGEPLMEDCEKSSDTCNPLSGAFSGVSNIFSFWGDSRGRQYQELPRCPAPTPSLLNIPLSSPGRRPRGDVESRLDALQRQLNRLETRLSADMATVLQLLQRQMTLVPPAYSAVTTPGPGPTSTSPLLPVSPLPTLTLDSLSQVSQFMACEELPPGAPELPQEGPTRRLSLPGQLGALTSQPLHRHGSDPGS
On to `COc1ccc(CCNC(=O)CCc2nc3sc4c(c3c(=O)[nH]2)CCCC4)cc1`, for which the “hERG current change (%, negative = inhibition) at 10uM” value came to 9.78%.
As for `Cc1nc(SCC(N)=O)[nH]c(=O)c1Cc1ccc(OC(C)C)cc1`, the figure is 3.98%; as for `Cc1ccc(OCCCC(=O)Nc2ccc(Br)cc2)cc1`, 17.2%; as for `CCOC(=O)c1c(NC(C)=O)sc2c(O)cccc12`, 2.36%.
As for `O=C(CNC(c1ccccc1)c1ccccc1)Nc1cc([N+](=O)[O-])ccc1Cl`, the “hERG current change (%, negative = inhibition) at 10uM” value was 10.7%.
Turning to `O=c1cc(CSc2ccccc2)nc(-c2ccccc2)[nH]1`, the “hERG current change (%, negative = inhibition) at 10uM” value turned out to be 6.19%.
The figure for `Cc1sc2nc(CSc3ncn[nH]3)[nH]c(=O)c2c1C` is 33.7%; for `CC(C)(C)NCC(=O)N/N=C/c1ccc(OCc2ccccc2)cc1` it is -60.5%.
In the case of `C[C@@H]1CC[C@H]2C(=O)N3[C@@H](CC[C@@H](C)[C@@H]3c3ccc(Br)cc3)C(=O)N2[C@H]1c1ccc(Br)cc1`, the “hERG current change (%, negative = inhibition) at 10uM” value is 5.03%.
The figure for `CCOc1ccc(NC(=O)CN(C)C(=O)Cn2cnc3c2c(=O)n(C)c(=O)n3C)cc1OCC` is 5.62%; for `O=c1[nH]c(SCc2ccccc2)nc2ccsc12` it is 5.3%.
As for `Cc1ccc(-n2c(C)c(C)c3c(NCCN(C)C)ncnc32)cc1`, the “hERG current change (%, negative = inhibition) at 10uM” value was -36.3%.
As for `CCN(CC(=O)Nc1ccc2c(c1)OCCO2)C(=O)/C=C/c1ccc(F)cc1`, the figure is -7.2%.
As for `Cc1cccc(OCC(=O)Nc2cc(C)ccc2O)c1`, the figure is 12.4%; as for `O=S(=O)(Nc1c(F)cccc1F)c1ccc2c(c1)OCCO2`, 9.82%.
As for `CCCCNC(=O)c1nn(-c2ccccc2OC)c(=O)c2ccccc12`, the figure is -4.46%; as for `CCOC(=O)c1sc(NC(=O)CN2CCN(c3ccccc3)CC2)nc1C`, -5.78%; as for `COc1ccc(CN2CCCC(N3CCN(c4ccc(OC)cc4)CC3)C2)cc1` (stereo not shown), -45%.
Turning to `CC1CN(C(=O)c2ccc(NS(=O)(=O)c3ccc(F)cc3)cc2)CC(C)O1` (stereo not shown), the “hERG current change (%, negative = inhibition) at 10uM” value amounted to 3.67%.
Regarding `CSc1ccc(CN2CCCC(CO)(Cc3ccccc3)C2)cc1` (stereo not shown), the “hERG current change (%, negative = inhibition) at 10uM” value is reported as -60.7%.
As for `O=C(O)/C(=C\c1c(C(=O)O)[nH]c2cc(Cl)cc(Cl)c12)c1ccccc1`, the figure is 13.3%; as for `COc1ccc(CN2CCN(C(=O)c3cccs3)CC2)cc1.O=C(O)C(=O)O`, -7.86%.
The figure for `Cl.O=C(CCN1CCc2ccccc2CC1)c1ccc2c(c1)OCCO2` is -60.6%; for `CC(=O)c1c(-c2ccc(C)cc2)nc2c3ccccc3ccn12` it is 10.2%; for `CCOc1ccc(NC(=O)Cn2sc3nc(C)cc(C)c3c2=O)cc1` it is 4.94%.
As for `CC(C)CCN1C(Nc2ccccc2)=NC[C@@H]1C`, the figure is -9.63%; as for `Cc1cc(C(=O)NCc2ccc3c(c2)OCO3)n(-c2ccccc2)n1`, -14.8%.
As for `O=C(CSC1CS(=O)(=O)c2cc([N+](=O)[O-])ccc21)NNC(=O)c1ccccc1` (stereo not shown), the “hERG current change (%, negative = inhibition) at 10uM” value was -20.7%.
As for `CC1CCN(CCNC(=O)c2ccc3c(=O)n(Cc4ccc(Cl)cc4)c(=S)[nH]c3c2)CC1`, the figure is -15.8%; as for `COC(=O)C1CCN(CCCOc2ccc(CN3CCN(c4ccc([N+](=O)[O-])cc4)CC3)cc2)CC1`, -74.3%; as for `CCCCC1C(C#N)=C(C)NC2=C1C(=O)CC(C)(C)C2` (stereo not shown), -9.68%.
On to `CCCCN(CC)CCNC(=O)c1cn(-c2ccc(Cl)cc2)c(=O)c2ccccc12`, for which the “hERG current change (%, negative = inhibition) at 10uM” value was -77.7%.
For `CCOc1ccc(S(=O)(=O)N(CC)CC(=O)N2CCOCC2)cc1C`, the “hERG current change (%, negative = inhibition) at 10uM” value was 6.73%.
As for `CC(CCc1ccccc1)NC(=O)CNC(=O)N1CC(=O)Nc2ccccc21` (stereo not shown), the figure is -2.77%; as for `COc1ccc(CCN(C)C(=O)C2CCCN(Cc3ccc(OC)c(OC)c3)C2)cc1OC.O=C(O)C(=O)O` (stereo not shown), -3.31%; as for `COc1cccc(CN2CCN(Cc3cccc(F)c3)CC2)c1.O=C(O)C(=O)O`, -6.47%.
Consider `CS(=O)(=O)Nc1ccc(C(=O)N2CCN(c3ccccc3)CC2)cc1`, for which the “hERG current change (%, negative = inhibition) at 10uM” value was -61.9%.
As for `COc1cccc(NC(=S)N(Cc2ccc(C)cc2)Cc2ccccn2)c1`, the figure is -30.2%; as for `Cc1c(Nc2nc3ccccc3nc2NS(=O)(=O)c2ccccc2)c(=O)n(-c2ccccc2)n1C`, -67.1%.
As for `N=c1c2c3c(sc2ncn1N)CCCC3`, the figure is 2.04%.
As for `CCCOC(=O)C1=C(C)NC2=C(C(=O)C(C(=O)OC)C(C)C2)C1c1ccc(N(CC)CC)cc1` (stereo not shown), the “hERG current change (%, negative = inhibition) at 10uM” value was -5.21%.
Take `COC(=O)c1[nH]c2ccccc2c1NC(=O)CN1CCN(C/C=C/c2ccccc2)CC1`: the “hERG current change (%, negative = inhibition) at 10uM” value is listed as -76.4%.
As for `COc1ccc(S(=O)(=O)CCC(=O)N2CCN(c3ccc(C(C)=O)cc3)CC2)cc1`, the “hERG current change (%, negative = inhibition) at 10uM” value is recorded as -45.9%.
As for `O=C(O)C(=O)O.OC(CNC1CCCc2ccccc21)COc1ccc2ccccc2c1` (stereo not shown), the figure is -72.3%.
The figure for `Cc1c(-c2cc(C(=O)O)no2)cnn1C` is 32.4%.
As for `Cc1ccc(NC(=O)C2CCN(S(=O)(=O)c3ccc4c(c3)NC(=O)C(C)S4)CC2)c(C)c1` (stereo not shown), the figure is -3.06%.
For `CC(C)[C@H]1CN=C2N(C[C@H](C)NC(=O)CCC3CCCCC3)[C@H](Cc3ccc(O)cc3)CN21`, the “hERG current change (%, negative = inhibition) at 10uM” value is on record as -59.7%.
As for `Cn1c(SCC(=O)Nc2ccc3c(c2)OCCO3)nnc1-c1ccco1`, the figure is 8.89%; as for `Cc1nc2scc(C)n2c(=O)c1S(=O)(=O)N1CCN(c2ccc([N+](=O)[O-])cc2)CC1`, -12%.
Turning to `O=C(CSc1nnc2c(Cl)cc(Cl)cn12)N1CCN(c2ccc(F)cc2)CC1`, the “hERG current change (%, negative = inhibition) at 10uM” value is listed as -51.5%.
As for `COc1ccc(N2CCN(S(=O)(=O)CCNC(=O)c3ccc(Br)o3)CC2)cc1`, the figure is 10.6%.
As for `CCCCn1c(=O)[nH]c(=O)c2c1nc(-c1ccc(OC(F)F)c(OC)c1)n2C`, the figure is 17.1%.
As for `CC(C)CNC(=O)C1Nc2ccccc2C2C=CCC12` (stereo not shown), the figure is -6.43%; as for `O=C(NNc1ccc(Cl)cc1)C1CCC1`, 16.6%.
As to `Cn1c(=O)c2c(nc(CN3CCN(Cc4ccccc4)CC3)n2Cc2ccc(Cl)cc2)n(C)c1=O`, the “hERG current change (%, negative = inhibition) at 10uM” value is recorded as -68%.
As for `O=C(CN1CCC(N2CCCCC2)CC1)N1CCCc2ccccc21.O=C(O)C(=O)O`, the figure is 20.7%; as for `Cc1ccc(N2C(=O)NC(=O)/C(=C\c3cccn3C(C)(C)C)C2=O)cc1`, 24.5%.
As for `CS(=O)(=O)N(CC(O)Cn1c2ccccc2c2ccccc21)c1cccc2ccccc12` (stereo not shown), the figure is 0.652%; as for `Cc1cccc(C)c1NC(=O)CSc1ccc([N+](=O)[O-])cn1`, -12.3%.
As for `CCOC(=O)N1CCN(C(=O)CSc2nnc(COc3ccccc3)o2)CC1`, the figure is -11%; as for `CCN(CCC(=O)Nc1cc(OC)cc(OC)c1)Cc1ccccc1`, -65.1%; as for `Cc1ccc(S(=O)(=O)N2CCN(C(=O)c3ccc(COc4ccccc4)o3)CC2)cc1`, -0.773%.
As to `Oc1ccccc1/C=N/N1CCCCC1`, the “hERG current change (%, negative = inhibition) at 10uM” value came out at 6.81%.
The figure for `O=C(OCc1nnc(-c2cccs2)o1)c1cccnc1Cl` is 4.2%.
With `O=[N+]([O-])c1ccc(-c2ccc(/C=N/O)o2)cc1`, the “hERG current change (%, negative = inhibition) at 10uM” value was 8.69%.
For the molecule `CC(C)c1nc2cc(Cl)ccc2n(Cc2ccccc2)c1=O`, the “hERG current change (%, negative = inhibition) at 10uM” value was 24.6%.
As for `CN(CC(=O)NC1CCN(Cc2ccccc2)CC1)S(=O)(=O)c1ccc(Cl)s1`, the figure is -67.9%; as for `COc1ccc(-c2cc(=NCC(=O)O)c3ccccc3o2)cc1.[O-][Cl+3]([O-])([O-])O`, -31.5%; as for `Cc1ccc(NC(=O)Cn2ccsc2=N)cc1S(=O)(=O)N(C)C.Cl`, -13.4%.
The figure for `COc1ccccc1C(=O)NC(CCSC)C(=O)NCC(c1cccs1)N(C)C` (stereo not shown) is 2.41%.
`C1=CCC(CN2CCNCC2)CC1.O=C(O)C(F)(F)F` (stereo not shown): the “hERG current change (%, negative = inhibition) at 10uM” value was 9.96%.
Consider `CC(C)[C@@H](C(=O)NC1CCN(Cc2ccccc2)CC1)N1C(=O)N2CCc3c([nH]c4ccccc34)[C@@]2(C)C1=O`, for which the “hERG current change (%, negative = inhibition) at 10uM” value was -74.6%.
The figure for `COC(=O)c1ccccc1NC(=O)CSc1nnc(-c2cccnc2)o1` is -6.93%; for `CCCCc1ncc(CN2CCN(Cc3ccc(C)cc3)C(CCO)C2)[nH]1` (stereo not shown) it is -57.9%; for `Cc1cccc(N(CC(=O)NCC2CCCO2)C(=O)CCC(=O)Nc2nccs2)c1` (stereo not shown) it is 12.9%.
`O=S(=O)(NCC(c1cccnc1)N1CCN(Cc2ccccc2)CC1)c1ccc(F)cc1` (stereo not shown): the “hERG current change (%, negative = inhibition) at 10uM” value is -65%.
As for `O=C(C[n+]1cc(Br)cc(Br)c1)c1ccccc1.[Br-]`, the “hERG current change (%, negative = inhibition) at 10uM” value was 8.53%.
Turning to `O.O=C(O)c1cc(=O)c2c(Cl)cc(Cl)cc2[nH]1`, the “hERG current change (%, negative = inhibition) at 10uM” value is -51.9%.
With `CCOC(=O)Cc1csc(SCC(=O)c2c(N)n(CC(C)C)c(=O)n(C)c2=O)n1`, the “hERG current change (%, negative = inhibition) at 10uM” value came out at -2.23%.
For the molecule `COC(=O)CSc1nc(C)c(Oc2ccccc2)c(=O)[nH]1`, the “hERG current change (%, negative = inhibition) at 10uM” value was 11.6%.
Regarding `CCN(CC)CCOC(c1ccccc1)c1ccc(C)cc1.Cl` (stereo not shown), the “hERG current change (%, negative = inhibition) at 10uM” value is reported as -73%.
The figure for `COc1ccc(OCC(=O)N2CCN(Cc3ccc4c(c3)OCO4)CC2)cc1` is -12.2%; for `Cc1ccc(S(=O)(=O)N2CCC(C(=O)N3CCC[C@H]3C(=O)NCC(C)C)CC2)cc1` it is 13.8%; for `CC1CN(c2ccc([N+](=O)[O-])cn2)CC(C)O1` (stereo not shown) it is -19.7%.
As to `Cc1ccc(C(C(=O)NC2CCCC2)N(C(=O)CNC(=O)c2cccs2)c2cccnc2)o1` (stereo not shown), the “hERG current change (%, negative = inhibition) at 10uM” value worked out at -11.1%.
